Measured values published in the supplement of paper PMC9177965.

test system: HT29 RNF43 G659fs (RNF43 659mut, CRISPR-edited); test: cell viability activity relative to DMSO (negative = inhibition); higher = more viable cells (less growth inhibition); conditions: 5 µM; 96 h
Description: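 Broad Repurposing Library primary screen at a single dose of 5 uM. HT29 sg-Ctrl and HT29 RNF43 G659fs CRISPR-edited isogenic cells were seeded at 2500 cells/well in 384-well plates in duplicate and treated for 96 h. Viability was read by CellTiter-Glo and reported as % activity relative to DMSO, with MG132 as the positive control (negative = growth inhibition).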

Structure (SMILES) | cell viability activity [%]
CCCC[C@H](NC(C)=O)C(=O)N[C@H]1CC(=O)NCCCC[C@@H](C(=O)O)NC(=O)[C@H](Cc2c[nH]c3ccccc23)NC(=O)[C@H](CCCNC(=N)N)NC(=O)[C@@H](Cc2ccccc2)NC(=O)[C@H](Cc2c[nH]cn2)NC1=O | -42.1
CCCCCCCCNC(C)C(O)c1ccc(SC(C)C)cc1 (stereo not drawn) | -87.2
Clc1ccc(C2(c3ccc(-c4cn[nH]c4)cc3)CCNCC2)cc1 | -71.5
OCCN1CCN(CCCN2c3ccccc3Sc3ccc(Cl)cc32)CC1 | -53.2
Cc1ccc(S(=O)(=O)C=CC#N)cc1 | -98.8
C[C@H](Nc1cc(-c2cnn(C)c2)cc(Nc2cnccn2)n1)c1ccc(F)cc1 | -46.9
O=C(NOCCO)c1cc(CN2OCCCC2=O)c(F)c(F)c1Nc1ccc(I)cc1F | -76.5
Cc1cc(Nc2ccc(NC(=O)c3ccc(Nc4ccnc5ccccc45)cc3)cc2)nc(N)n1 | -91
O=C(c1cn(Cc2cncn2Cc2ccc(Br)cc2)cc1-c1cccc2ccccc12)N1CCOCC1 | -42.8
CN[C@@H]1C[C@H]2O[C@@](C)([C@@H]1OC)n1c3ccccc3c3c4c(c5c6ccccc6n2c5c31)C(=O)N[C@H]4O | -88.9
Clc1ccc(CSC(Cn2ccnc2)c2ccc(Cl)cc2Cl)cc1 (stereo not drawn) | -38.7
COc1cc(N2CCC(N)CC2)ccc1Nc1ncc(Cl)c(-c2c[nH]c3ccccc23)n1 | -95.8
CC(C)[C@H]1c2ccc(F)cc2CC[C@@]1(CCN(C)CCCc1nc2ccccc2[nH]1)OC(=O)C1CC1 | -90
CN[C@H](C(=O)N[C@H](C(=O)N(C)[C@H](/C=C(\C)C(=O)O)C(C)C)C(C)(C)C)C(C)(C)c1ccccc1 | -56.6
COc1cc(OC)c(/C=C/S(=O)(=O)Cc2ccc(OC)c(NCC(=O)O)c2)c(OC)c1 | -58.2
CC(=O)N1CCN(CCOc2ccc(C3CCN(C4=Nn5c(nnc5C(F)(F)F)CC4)CC3)cc2)CC1 | -32.3
Cc1ccccc1CN1C(=O)C2=C(CCN(Cc3ccccc3)C2)N2CCN=C12 | -72.9
Fc1cc(-c2cccc3ncc(-c4cnn(C5CCNCC5)c4)nc23)cc(F)c1CN1CCOCC1 | -93.7
CCOC(=O)CCNc1cc(N2CCc3ccccc3CC2)nc(-c2ccccn2)n1 | -82.7

Structure (SMILES) | cell viability activity [%]
CC1NC(=O)C(N)CNC(=O)C(C2CCN=C(N)N2)NC(=O)/C(=C\NC(N)=O)NC(=O)C(CNC(=O)CC(N)CCCN)NC1=O (stereo not drawn) | -29.5
CN1CCN(Cc2ccc(-c3cnc4[nH]cc(-c5ccc6[nH]ccc6c5)c4c3)cc2)CC1 | -90.1
COc1c/c(=C2\C=c3ccccc3=N2)[nH]/c1=C\c1[nH]c(C)cc1C | -93.8
Cc1c(C(=O)Nc2ccc(N3CCC(N4CCOCC4)CC3)c(C#N)c2)cnn1-c1ccc(Cl)cc1 | -36.4
CCC[C@H](Nc1nc(-c2ccc(NC(=O)NCC)c(OC)c2)ncc1C)c1cccnc1 | -57.8
C/C(=N\NC(=S)N1CCC1)c1ccccn1 | -82.2
O=C(c1ccc(F)c(F)c1Nc1ccc(I)cc1F)N1CC(O)([C@@H]2CCCCN2)C1 | -86.8
CCOc1cc2ncc(C#N)c(Nc3ccc(OCc4ccccn4)c(Cl)c3)c2cc1NC(=O)/C=C/CN(C)C | -50.3
Cc1cc(C2CCCCC2)n(O)c(=O)c1 | -85.1
C[C@@H]1COCCN1c1cc(=O)n2c(n1)N(Cc1cncc(Cl)c1)[C@H](C(F)(F)F)CC2 | -57.9
COc1cc([C@@H]2c3cc4c(cc3[C@@H](O[C@@H]3O[C@@H]5CO[C@@H](C)O[C@H]5[C@H](O)[C@H]3O)[C@H]3COC(=O)[C@H]23)OCO4)cc(OC)c1OP(=O)(O)O | -25.3
Cn1cnc2c(F)c(Nc3ccc(Br)cc3F)c(C(=O)NOCCO)cc21 | -75.9
COc1cc2ncnc(Sc3nnc(C)s3)c2cc1OC | -29.5
O=C(/C=C\n1cnc(-c2cc(C(F)(F)F)cc(C(F)(F)F)c2)n1)NNc1cnccn1 | -73.9
CN(C)/N=N/c1[nH]cnc1C(N)=O | -31.5
C=C[C@@](C)(/C=C/c1ccc(O)cc1)CCC=C(C)C | -39.5
O=C(/C=C/c1ccc2ccccc2n1)c1ccncc1 | -68.9
CNCCn1c(=O)c2cc(OC)c(OC)cc2c2cnc3cc4c(cc3c21)OCO4 | -81.7
CC(C)(C)CC(C)(C)c1ccc(OCCOCC[N+](C)(C)Cc2ccccc2)cc1 | -98.5
